Experimental findings from the OligoGym collection are described below.
Note: reference of the scale not given here.

The target of the first assay is EFCAB6. Kind of assay: pooled miR-30 sensor sort-seq; sequence = guide strand. To be noted: shRNA.
For TTTCATAACAGTCTTAATGTTT, the sensor-assay potency score (higher = more potent) was -0.893.

Take TATATCGAAATTCTTCTCTTGT: the sensor-assay potency score (higher = more potent) stood at 0.825.

With TAAATGTTCACTTAACAGCTGA, the sensor-assay potency score (higher = more potent) was -0.275.

Sequence TAAGAGAACATCCACATTCTTC yielded a sensor-assay potency score (higher = more potent) of -0.398.

In the case of TTAGACAAGTCTGACCATCTGT, the sensor-assay potency score (higher = more potent) came out at 0.537.

Sequence TTGAATATACTCTACACGGTGA showed a sensor-assay potency score (higher = more potent) of 0.203.

In the case of TAGTTTGTAACAGAAATCCTTA, the sensor-assay potency score (higher = more potent) is -0.465.

For another assay, the target named is EFCAB7. Described as above. The conditions noted are these: shRNA.
For TTTACTGTCAACCTCTAGTTTT, the sensor-assay potency score (higher = more potent) is -1.12.

For TTCGGTAAAACACACAAGCTGT, the sensor-assay potency score (higher = more potent) was -0.242.

The sequence TAGTCTTGAGACATTGCTCGTT registered a sensor-assay potency score (higher = more potent) of 0.405.

Regarding TTGTTTTCAATAACTGACGTTA, the sensor-assay potency score (higher = more potent) was -0.29.

TTGATCTTTAGAAATAATGTTT had a sensor-assay potency score (higher = more potent) of -0.858.

In turn, TATATTTTCATAGCCATCCATT showed a sensor-assay potency score (higher = more potent) of -0.796.

The sequence TTTGTATCAAAATTCTCTCTGC had a sensor-assay potency score (higher = more potent) of 0.129.

Regarding TTCTCGATCATTAGCTTCCATT, the sensor-assay potency score (higher = more potent) was -1.27.

Turning to TAATTTACAAAACTTGATGTAG, the sensor-assay potency score (higher = more potent) is -0.142.

TTCATCTCTATATACAAGTTGG registered a sensor-assay potency score (higher = more potent) of -0.725.

Regarding TACAATAATATATCCATTCTTG, the sensor-assay potency score (higher = more potent) was -0.277.

Take TTCTCTATTTCGTAGTTCGGTA: the sensor-assay potency score (higher = more potent) is -1.01.
